# Experimental data: PubChem BioAssay (NCI)
# Where “and” joins values, the source holds several entries; their conditions need not be identical. Equal values may be shown once. Compounds without any hit were thinned out: in the full panel of roughly 83,000, 20% have a hit.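 Testing used 96-well plates and a 48-hour single-concentration exposure. Example: -40 means 40% of the starting cells died.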 Calls of active or inactive are those of the source. The calls were made as follows: active = growth percent below 10; inactive = the rest.
# Test system: MDA-MB-468 breast
# Assay: NCI-60 one-dose screen, 48 h (100 = growth as untreated, 0 = no growth, -100 = all killed)
# Details: 10 µM unless noted
row,SMILES,growth
1,Nc1ncncc1-c1ccc(F)cc1,105% (inactive)
2,COC(=O)CCC1=C(C)C(C)=N/C1=C\c1[nH]c(-c2ccc[nH]2)cc1OC,35% (inactive)
3,COc1ccc(N=C2NN=C(c3c[nH]c4ccccc34)CS2)cc1OC,10.5% (inactive)
4,OCCn1cc(-c2nc(-c3c[nH]c4ncccc34)cs2)c2cc(F)ccc21,-11.1% (active)
5,CCN(CC)c1ccc(/C=C2\Oc3ccc(O)c(I)c3C2=O)cc1,61.6% (inactive)
6,CN(c1ccc(Cl)cc1)S(=O)(=O)c1ccc(-c2cnc(C3CC3)o2)cc1,22.7% (inactive)
7,CCN(CC)CCCNC(=O)c1ccc(N)cc1,86.2% (inactive)
8,CCc1cnn2c(NCc3ccc[n+]([O-])c3)cc(N3CCCC[C@H]3CCO)nc12,-56.3% (active)
9,COc1cc(NCC(O)CN(CC(C)C)CC(C)C)c2ncccc2c1 (stereo not given),-19.8% (active)
10,COc1cc(C2CC(c3cccc(Nc4ccncc4)c3)=NN2c2cc(Cl)cc(Cl)c2)cc(OC)c1OC (stereo not given),-11.9% (active)
11,O=C(Nc1cccc2[nH]c(C(F)(F)F)nc12)c1ccc(Br)cc1F,11.9% (inactive)
12,CN(C)S(=O)(=O)Oc1ccc(-c2sc3cc(OS(=O)(=O)N(C)C)ccc3c2C(=O)c2ccc(OCCN3CCCCC3)cc2)cc1,61.7% (inactive)
13,O=C(Nc1ccccc1N1CCCC1=O)c1oc2ccc(F)cc2c1-c1cnn(-c2ccccc2)c1,51.1% [50 µM] (inactive)
14,C=CC1=C(C(=O)O)N2C(=O)[C@@H](NC(=O)/C(=N\O)c3csc(N)n3)[C@H]2SC1 (stereo in doubt),96.1% (inactive)
15,O=C(/C(=C\c1c(-c2ccccc2)[nH]c2ccccc12)S(=O)(=O)c1ccccc1)c1ccccc1,32.9% (inactive)
16,C=CC(=O)N[C@H](Cc1ccc(-c2cc(Cl)cc(Cl)c2)cc1)[C@H](O)[C@@H](O)C(=O)O,85.5% (inactive)
17,N#CC1c2ccccc2C=CN1C(=O)c1ccccc1 (stereo not given),108% (inactive) and 96.5% (inactive)
18,COC(=O)C1(C)COP(=O)(NC23CC4CC(CC(C4)C2)C3)OC1 (stereo not given),110% (inactive)
19,Cc1cc(N2CCN(c3ccnc4cc(Cl)ccc34)CC2)nc(NC2CCCCC2)n1,-5.23% (active)
20,C[C@@H](c1ccccc1)[C@@H](C(=O)O)c1ccccc1,96.7% (inactive)

row,SMILES,growth
1,CCCCCCN(CCCCCC)CC(O)c1ccc2c3c(cccc13)CC2 (stereo not given),55.6% (inactive)
2,C=CC(=O)N1CCN(c2ccc3cccc(NC(=O)c4cnc(C)cn4)c3n2)CC1,1.58% (active)
3,C=CCOC(=O)C1=C(C)N(CC)C(=O)N(CC)C1c1c(Cl)n(C)c2ccccc12 (stereo not given),98.2% (inactive)
4,O=C1C=CC(=O)N1c1ccc2c(c1)Cc1cc(F)ccc1-2,92.6% (inactive)
5,Nc1ccc(F)cc1F,92.7% (inactive)
6,COC(=O)[C@H](C)NC(=O)NC(=O)NC(=O)CI,70.2% (inactive)
7,CC1(C)N=C(N)N=C(N)N1c1cccc(CCCCOc2ccccc2)c1,10.1% (inactive)
8,Oc1ccc(Nc2ncnc3c2sc2ncccc23)cc1,21.3% (inactive)
9,O=S(=O)(NCCCNc1nccc(-c2[nH]c(-c3ccccc3)nc2-c2ccc(F)c(O)c2)n1)c1ccccc1,88.3% (inactive)
10,COc1ccc(C2=Nn3c(nnc3-c3ccc(Cl)cc3N)SC2)cc1,100% (inactive)
11,CN1C2CCC1/C(=C\c1ccc(F)cc1)C(=O)/C2=C/c1ccc(F)cc1,28.8% (inactive)
12,N#CSc1c[nH]c2ccc(/C=C/C(=O)/C=C(O)/C=C/c3ccc4[nH]cc(SC#N)c4c3)cc12,-8.53% (active)
13,O=C1c2ccccc2C(c2ccccc2)C1c1ccccc1 (stereo not given),71.4% (inactive)
14,CC(C)CCC[C@@H](C)[C@H]1CCC2C3=CCC4C(=O)C=CC(=O)C4C3CC[C@@]21C (stereo not given in full),2.69% (active)
15,O=C(CCl)NNc1nccc(Nc2ccc(S(=O)(=O)Nc3ccncc3)cc2)n1,31.5% (inactive)
16,CCS(=O)(=O)OCCCl,94.9% (inactive)
17,O=[N+]([O-])c1cc2c(ccc3occc32)o1,-8.85% (active)
18,O=C(NNc1nc(N2CCCC2)nc(N2CCCC2)n1)c1ccccc1,112% (inactive)
19,C#CCOc1ccc(C2=NN(CC3CC3)C3N=C(Cl)c4ncn(CC5CC5)c4N23)cc1OCC#C (stereo not given),66.2% (inactive)
20,O=C(Nc1cc(Cl)ccc1O)c1ccccc1Nc1ccnc(C(F)(F)F)c1,12.7% (inactive)
